# Test results: PubChem BioAssay AID651814 (National Center for Advancing Translational Sciences (NCATS), 2012)
# Among all 2,100 compounds or so, about 590 (28%) were called active. Another 42% or so got no clear call; they are omitted. The list shows a part of the results. Unmarked numbers belong to inactive results. The call rests on the fitted dose curve; in most records, active means well fitted inhibition curve with a large enough effect; inconclusive means small, poorly fitted or top-dose-only effect; inactive means flat fitted curve, though single readings scatter.
# Molecular target: DNA dC->dU-editing enzyme APOBEC-3F (Homo sapiens) (UniProt Q8IUX4)
# Assay: qHTS for inhibitors of Vif-A3F interactions: Cherry picks; further: nearly all actives have a fitted effect of over 70% in size;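 on max response: % of control where 0% means no effect; active compounds raise eYFP fluorescence by blocking Vif-driven A3F loss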
# Conditions: HeLa A3F-eYFP + Vif (tagged APOBEC3F with the HIV-1 protein that degrades it), eYFP fluorescence, 24 h
# In short: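 HeLa cells stably expressing A3F-eYFP plus Vif, cultured overnight, then exposed to compounds at several concentrations for 24 h at 37 deg C. Reduced Vif-driven degradation read as rising eYFP fluorescence (488 nm ex/500-530 nm em) by laser-scanning cytometry; MG132 as positive control.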
# Potency means the concentration at half of the fitted maximal effect.
# DNA dC->dU-editing enzyme APOBEC-3F (Homo sapiens), sequence (Q8IUX4 whole entry, looked up): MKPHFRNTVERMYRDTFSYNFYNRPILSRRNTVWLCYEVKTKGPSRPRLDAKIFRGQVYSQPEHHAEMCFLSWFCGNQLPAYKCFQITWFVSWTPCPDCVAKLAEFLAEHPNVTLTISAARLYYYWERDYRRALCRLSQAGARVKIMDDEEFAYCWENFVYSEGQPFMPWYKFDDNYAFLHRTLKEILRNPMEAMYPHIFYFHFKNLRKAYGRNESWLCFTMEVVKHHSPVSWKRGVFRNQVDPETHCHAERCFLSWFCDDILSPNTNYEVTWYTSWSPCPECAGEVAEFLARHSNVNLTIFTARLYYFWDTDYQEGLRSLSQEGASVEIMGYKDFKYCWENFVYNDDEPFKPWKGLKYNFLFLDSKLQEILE
SMILES,max response [%],Potency
COc1ccc(-c2ccc3c(c2)S(=O)(=O)c2cccc(C(=O)NCCOc4ccccc4)c2C3=O)cc1OC,–,15.8 µM (active)
Cc1ccc2nc(/C(C#N)=C/c3ccc(-c4cccc(Cl)c4)o3)[nH]c2c1,–,4.61 µM (active)
CCN(CC)c1nc(C=Cc2ccc(N(C)C)cc2)c2nccnc2n1,–,1.84 µM (active)
COCCN1C(=O)/C(=C/c2ccc(N3CCCC3)cc2C)SC1=S,–,2.59 µM (active)
O=C(NNC1=Nc2cccc3cccc1c23)c1ccc(Br)cc1,–,16.4 µM (active)
C/C(=N\NC(=S)NCc1ccccc1)c1cccs1,-3.71,–
O=C(NC(=S)Nc1c(Cl)cc(Cl)cc1Cl)c1ccccc1,-0.292,–
Cc1ccc2nc(/C(C#N)=C/c3ccc(-c4ccc(C(=O)OC(C)C)cc4)o3)[nH]c2c1,–,2.06 µM (active)
COCCN1C(=O)/C(=C/c2ccc(N3CCCC3)cc2)SC1=S,–,4.61 µM (active)
CN(C)c1ccc(/C=C/C=C/c2ccnc3ccccc23)cc1,–,2.59 µM (active)
Cc1ccc(F)c(S(=O)(=O)NC(=O)C2(C)CCN2C(=O)Cc2ccc(Cl)cc2Cl)c1 (stereo not given),0.983,–
CCn1c2ccccc2c2cc(NC(=O)c3ccc(=O)oc3)ccc21,-28.9,–
CN(C)c1ccc(/C=C/c2nc3ccccc3c(=O)[nH]2)cc1,-19.3,–
Cc1cc(NC(=O)/C(C#N)=C\c2ccc(-c3ccc(SC(F)F)cc3)o2)n(-c2ccccc2)n1,–,9.2 µM (active)
O=C1c2ccccc2-c2nc3ccccc3cc21,-23.6,–
Fc1ccc2nc3[nH]c4ccccc4c3nc2c1,–,0.994 µM (active)
N#CCSc1ccccc1NC(=O)CN1C(=O)NC(CCc2ccccc2)C1=O (stereo not given),-19.2,–
COc1ccc2cc(C(=O)C3CCCN(Cc4ccccn4)C3)ccc2c1 (stereo not given),1.49,–
CCc1nnc(NC(=O)CSc2nnc(-c3ccccc3O)n2-c2ccc(C)cc2C)s1,-23.9,–
N#Cc1c(NC(=O)/C=C/C(=O)O)sc2c1CCN(Cc1ccccc1)C2,-10.7,–

SMILES,max response [%],Potency
COC(=O)c1cnc(Nc2cc(C)ccc2OC)c2ccccc12,-22,–
COc1ccc(C(=O)NC2CCCc3ccccc32)cc1[N+](=O)[O-] (stereo not given),-23.5,–
COc1cccc(/C(O)=C/c2nc3ccc(C(=O)NCCc4ccc(Cl)cc4)cc3[nH]c2=O)c1,–,8.2 µM (active)
C(=C\c1ccco1)/C1=NN(c2ccccc2)C(c2ccco2)C1 (stereo not given),-27.8,–
COc1ccc(N/C=C2\C(=O)CCc3c2oc2cc(Cl)c(O)c(Cl)c32)cc1,-28.6,–
N#CC1=C(S)N(c2ccc(F)cc2)C2(CCCCC2)NC1=O,2.73,–
C/C(CCC(C)C)=N\NC(=S)NCc1ccccc1,-4.2,–
C/C(CCc1ccc2c(c1)OCO2)=N\NC(=S)NC(C)C,-2.82,–
CCc1c(C)nc(SCC(=O)c2cccs2)c(C#N)c1C,0.208,–
COc1ccc2oc(-c3ccccc3[N+](=O)[O-])cc(=O)c2c1,-28,–
CCc1ccc(NC(=O)/C(C#N)=C/c2cc3ccc(C)cc3nc2N2CCOCC2)cc1,–,14.6 µM (active)
O=C(Nc1ncc(Cc2ccc(SC(F)F)cc2)s1)c1ccccc1,-6.02,–
CCN1CCc2c(sc(NC(=O)c3ccc(S(=O)(=O)N(CC)c4ccccc4)cc3)c2C(N)=O)C1,–,9.94 µM (active)
CN1/C(=C\C=C(/C#N)C(=O)Nc2ccccc2F)C(C)(C)c2ccccc21,–,20.6 µM (active)
COc1ccc(C(=O)C[n+]2cc(Br)cc3ccccc32)cc1,–,8.2 µM (active)
Cc1nc2c3cc(F)ccc3n(Cc3ccccc3)c2s1,–,4.98 µM (active)
Cc1cc(C)c(NC(=O)Cn2c(=O)n(Cc3ccc(C(=O)NCc4ccco4)cc3)c(=O)c3sccc32)c(C)c1,–,14.6 µM (active)
CC1CCN(c2ccc3c(c2)S(=O)(=O)c2cccc(C(=O)NCc4cccc(F)c4)c2C3=O)CC1,–,14 µM (active)
COc1cc(/C=C2\SC(=Nc3cccnc3)NC2=O)cc(OC)c1OC,-8.17,–
Cc1cc(C)c(/C=C2\C(=O)Nc3ccccc32)[nH]1,–,16.4 µM (active)

SMILES,max response [%],Potency
COc1cc(NC(=O)c2ccco2)c(C(=O)OCC(=O)c2c[nH]c3ccccc23)cc1OC,-11.7,–
O=C(C(=O)N1CCN(c2ccccc2Cl)CC1)c1c[nH]c2ccccc12,2.85,–
Cc1cc(C)c(C(=O)N(CCN(C)C)CC2CCCN(Cc3ccccc3F)C2)o1 (stereo not given),2.52,–
CCOC(=O)c1c(CN(CC)CC)n(-c2ccccc2)c2ccc(O)cc12,0.203,–
Cc1ccc(NC(=O)C(=Cc2ccc(C(=O)O)cc2)C(=O)Nc2ccc(C)cc2C)c(C)c1,–,5.59 µM (active)
CC(C)n1cc(/C=C/c2cc[n+](C)cc2)c2ccccc21,–,1.4 µM (active)
CN(C)c1ccc(/C=C/c2cc[n+](C)cc2)cc1,–,15.8 µM (active)
Cc1sc2ncnc(N=Nc3c(O)[nH]c4ccccc34)c2c1C,–,13 µM (active)
CCOc1cc(C(=O)NN=C2CCCC2)cc(OCC)c1OCC,-3.9,–
N#CC1=C(N)Oc2c(sc3ccccc23)C1c1ccco1 (stereo not given),-18.3,–
CC(=O)Nc1cccc(-c2ccnc3c2CC(C(=O)Nc2ccc(Cl)cc2)O3)c1 (stereo not given),-18.1,–
Cc1coc(NC(=O)CSc2nc(-c3ccncc3)cc(C(F)(F)F)c2C#N)n1,–,13 µM (active)
COc1ccc(C(=O)N/N=C/c2cc(Br)ccc2O)cc1OC,-1.32,–
CCN(CC)c1ccc2cc(-c3nc(-c4cccs4)no3)c(=O)oc2c1,–,2.06 µM (active)
CCOC(=O)c1cnc(-n2nc(C)cc2C)nc1NNc1nc(-c2ccccc2)cc(-c2ccccc2)n1,6.49,–
c1cncc(-c2nc(NCc3cccs3)c3ccccc3n2)c1,-5.9,–
COc1cccc(Sc2ccccc2/C=N/NC(N)=O)c1,-25.5,–
N#C/C(=C/c1ccc(N2CCCCCC2)o1)c1ccc(Cl)cc1,–,3.66 µM (active)
CC(C)OC(=O)c1cc(C(=O)c2cc(F)ccc2O)coc1=N,–,23.1 µM (active)
Nc1ccc2nc(-c3ccccc3)c(-c3ccccc3)nc2c1,-17.1,–
